Shown are actives, neighbours in structure and some others; about 19% of the full set was active somewhere.
DT40 TDP1 CPT – growth inhibition of DT40 Tdp1-/-;hTDP1 cells with camptothecin (screen for TDP1 inhibitors); Potency, µM (top dose mostly 46.2 µM), for inactives: top-dose activity change, negative = growth inhibition, most hits filed as inhibitors; chicken DT40 Tdp1-/-;hTDP1 cells + 20 nM CPT, ATP luminescence, 48 h; 420,000 compounds, 12% hits; further: nearly all actives have a fitted effect of over 55% in size
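Chicken DT40 Tdp1-/- cells stably complemented with human TDP1 were seeded at 400 cells/well in medium containing 20 nM camptothecin, exposed to pin-transferred compounds, and grown at 37 °C for at least 48 hr. Viability was read as ATP luminescence.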
TDP1 cell noCPT – qHTS for Inhibitors of human tyrosyl-DNA phosphodiesterase 1 (TDP1): qHTS in cells in absence of CPT. 420,000 compounds, 15% hits. DT40 Tdp1-/- hTDP1 cells, no CPT, ATP luminescence, 48 h. AID 686978, 2013. Potency, µM (doses to about 46.2 µM), inactives show top-dose activity change, negative = growth inhibition, most hits filed as inhibitors; further: nearly all actives have a fitted effect of over 55% in size
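No-CPT arm: Tdp1-/-;hTDP1 DT40 cells (400/well) plus compounds, incubated ≥48 hr at 37 °C. Readout CellTiter-Glo luminescence.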
HT1080-NT tox – kills 2HG-producing HT-1080-NT fibrosarcoma cells; HT-1080-NT fibrosarcoma viability, CellTiter-Glo ATP luminescence, 48 h; Potency, µM (series often up to 46.1 µM), inactives show at the top dose activity, negative = less viability, actives largely listed as cytotoxic; 360,000 compounds, 1.6% hits;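 further: NT is the 2HG producing partner of a matched IDH1 knockdown line; 0% = DMSO-treated cells and -100% = media-only wells without cells; nearly all actives have a fitted effect of over 55% in size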
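Compounds were tested in concentration-response format on HT-1080-NT cells for 48 hours at 37 degrees C. Cell viability came from CellTiter-Glo luminescence; curves were classified by r2, response magnitude and activity.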
KB-3-1 cytotox – kills parental KB-3-1 adenocarcinoma cells. KB-3-1 viability, CellTiter-Glo ATP luminescence, 72 h. Potency, µM (highest dose often 46.1 µM), most hits filed as cytotoxic. 400,000 compounds, 1.4% hits. AID 1347075; further: nearly all actives have a fitted effect of over 60% in size
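Cytotoxicity measured as CellTiter-Glo luminescence after 72 h at 37 C. Compound titrations were pinned onto drug-naive KB-3-1 parental adenocarcinoma cells grown in DMEM with 10% FBS, and normalized data fitted to concentration-response curves.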
HT1080 IDH1KD tx – toxicity to HT-1080 IDH1 knockdown cells (counter line) | HT-1080 IDH1 knockdown viability, ATP luminescence, 48 h | Potency, µM (highest dose often 46.1 µM), without a hit: at the top dose activity, negative = toxicity, usual class: cytotoxic | 360,000 compounds, 2% hits | AID 686971;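 further: 0% = DMSO wells and -100% = cell-free medium wells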
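Viability of IDH1-knockdown HT-1080 fibrosarcoma cells was assessed by CellTiter-Glo after 48 h at 37 °C with titrated compound; concentration-effect curves were classified by fit quality and response size.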
KB-V1 MDR tox – kills drug-selected multidrug resistant KB-V1 cells | KB-V1 MDR cells viability, CellTiter-Glo, 72 h | Potency, µM (series often up to 46.1 µM), usual class: cytotoxic | 400,000 compounds, 3.4% hits | AID 1347076; further: nearly all actives have a fitted effect of over 60% in size
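Compound-treated KB-V1 multidrug-resistant cells, 72 h, 37 degrees C; viability by CellTiter-Glo. Fitted qHTS curves give the values.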
Active calls of the source: *; i = inactive; ? = inconclusive; / = not tested or not shown; [ ] = another dose, or the depositor's remark. The call rests on the fitted dose curve; in most records, active means well fitted curve in the direction sought with a large enough effect; inconclusive means small, poorly fitted or top-dose-only effect, or another doubt; inactive means no such curve, though single readings can be large; an effect the other way counts as inactive or inconclusive. Unless noted, on the % scale 0 is the no-effect control and ±100 the full control effect; potency means the concentration at half of the fitted maximal effect.

SMILES	DT40 TDP1 CPT	TDP1 cell noCPT	HT1080-NT tox	KB-3-1 cytotox	HT1080 IDH1KD tx	KB-V1 MDR tox
C[n+]1cn(CC(O)COCc2ccccc2)c2ccccc21 (centres undefined)	?	?	-8%	i	-6%	i
COc1ccc(C(CCN2CCOCC2)c2c(OC)cc(OC)c3c(C)cc(=O)oc23)cc1 (centres undefined)	23µM*	18µM*	-5%	i	-8%	i
Cc1ccccc1NC(=S)NCc1ccc(F)cc1	2%	?	18%	i	13%	?
COc1ccc(N2CC(NC(=O)c3c(F)cccc3Cl)CC2=O)cc1OC (centres undefined)	7%	5%	/	i	/	i
COc1ccccc1C(=O)Nc1nnc(-c2ccc(F)cc2)o1	7%	-28%	-4%	?	12%	i
C=CCn1cc(C(=O)NCc2ccco2)c(=O)c2cc(S(=O)(=O)N3CCCCCC3)ccc21	21µM*	?	?	?	?	?
CC(C)C[C@H](NC(=O)c1[nH]cnc1C(=O)N[C@@H](Cc1ccccc1)C(=O)OC(C)(C)C)C(=O)OCc1ccccc1	?	23µM*	?	i	?	i
Cn1c(=O)c(NC2CCCCC2)c2c3c(cccc31)C(=O)c1ccccc1-2	?	?	5%	i	12%	i
COCCNC(=O)c1cc2c(s1)-c1ccc(Cl)cc1SC2	-17%	?	-16%	i	-24%	i
CN(C)c1ccc(/C=C/C=N/Nc2nc(N3CCOCC3)nc(N3CCOCC3)n2)cc1	16µM*	?	-8%	i	-3%	i
Cc1ccc(CN2CCCn3nc(C(=O)NCCC(C)C)cc3C2=O)cc1	-19%	-23%	/	i	/	i
CCOCCCn1c(=N)c(C(=O)NC2CCCC2)cc2c(=O)n3cccc(C)c3nc21	?	21µM*	/	i	/	i
Cc1noc(C)c1S(=O)(=O)N1CCCC(C(=O)NCCC2=CCCCC2)C1 (centres undefined)	?	16µM*	-8%	i	-14%	i
CC(C)(C)OC(=O)N[C@@H](Cc1ccccc1)c1nnc(S(=O)(=O)Cc2cccc(F)c2)o1	1.3µM*	1.3µM*	?	18µM*	23µM*	18µM*
COc1ccccc1C(=O)NCC(=O)OCc1nnc(-c2ccccc2)o1	6%	-5%	2%	i	4%	i
CC(C)CCn1c(=O)c2sccc2n2c(CCCC(=O)NC(C)C)nnc12	-16%	-8%	/	/	/	/
O=C(O)c1ccc(N2C(=O)CSC2=S)cc1	?	?	?	i	10%	i
Cc1nc(N2CCCCC2)nc(N2CCCCC2)c1C=O	-7%	?	-7%	i	-12%	?
Oc1c(CN2CCCCC2)cc(Br)c2cccnc12	5.2µM*	5.2µM*	?	13µM*	?	?
N#C/C(=C/c1ccc(N2CCCCCC2)o1)c1cccc(F)c1	?	21µM*	11µM*	i	6.3µM*	15µM*
CC1CC2(CCCC2)N(C(=O)c2ccccc2)Cc2ccccc21 (centres undefined)	9.2µM*	?	-4%	?	-8%	i
CSCCNC(=O)c1ccc2nc(C3CCCCC3)oc2c1	-19%	-11%	15%	i	9%	i
C=C1CCC2[C@](C)(CO)[C@H](O)CC[C@@]2(C)[C@@H]1C/C=C1\C(=O)OC[C@H]1O (some centres undefined)	3.7µM*	4.6µM*	-3%	i	-14%	i
Cc1ccc(S(=O)(=O)c2cnc(SCC(=O)Nc3cc(C)cc(C)c3)nc2N)cc1	?	16µM*	/	i	/	?
Cc1nn(-c2ccccc2)c2c1N(CCCC(=O)NCc1ccc(OC(C)C)cc1)C(=O)CS2	15µM*	7.3µM*	/	?	/	?
SMILES	DT40 TDP1 CPT	TDP1 cell noCPT	HT1080-NT tox	KB-3-1 cytotox	HT1080 IDH1KD tx	KB-V1 MDR tox
CC1CCN(c2oc(-c3cccs3)nc2S(=O)(=O)c2ccc(Cl)cc2)CC1	?	13µM*	/	i	/	i
CC(C)c1ccc(N2C(=O)CSC23C(=O)N(C)c2ccccc23)cc1 (centres undefined)	/	/	/	i	/	?
CCc1nc2ccccc2c(=O)n1NC(=O)c1c(O)c2cccc3c2n(c1=O)CCC3	?	?	8%	?	6%	?
O=C(Nc1ccccc1)c1cc(C2CCCN(C(=O)CCc3ccccc3)C2)on1 (centres undefined)	26µM*	?	1%	i	0%	i
Cc1cccc(-c2ccc3c(c2)C2CC3CCN2)c1 (centres undefined)	21µM*	15µM*	-15%	i	-4%	i
CC(C)(C)OC(=O)N1CCC[C@H]1c1nnc(SC/C=C/c2ccccc2)o1	?	23µM*	2%	i	3%	i
O=C(COc1ccccc1F)Nc1ccc(OCc2cc(=O)n3ccccc3n2)cc1	2%	-10%	/	/	/	/
Cc1ccc(S(=O)(=O)N2CCOCC2)cc1NC(=O)CN(C)C1CCS(=O)(=O)C1 (centres undefined)	6%	2%	0%	i	9%	i
CCN(c1ccccc1)S(=O)(=O)c1ccc(C(=O)NCCc2ccc(S(N)(=O)=O)cc2)cc1	23µM*	?	-28%	i	-11%	i
COCCCNC(=O)Cn1c(=O)n(CCCCCC(=O)NCc2ccc3c(c2)OCO3)c(=O)c2sccc21	2%	0%	-2%	i	6%	i
C#C[C@]1(O)CC[C@H]2[C@@H]3CCC4=CC(=O)CC[C@@H]4[C@H]3CC[C@@]21C	?	?	0%	?	-12%	2.3µM*
Cc1cccnc1C(NC(=O)C1CCN(Cc2ccc(Cl)cc2)CC1)c1ccccc1 (centres undefined)	16µM*	16µM*	?	i	?	i
Cn1nnc2c(NCc3ccccc3Cl)ncnc21	-10%	-10%	/	/	/	/
O=C(Nc1cccc([N+](=O)[O-])c1)Nc1ccc2c(c1)OCCO2	?	?	3%	i	-3%	?
O=C(c1cc2c(c(-c3cccc(-c4ccc(F)cc4)c3)n1)[C@H](CCO)N(C(=O)c1ccc3c(c1)OCO3)C2)N1CCOCC1	?	?	21µM*	i	?	?

Screening results deposited in PubChem BioAssay by National Center for Advancing Translational Sciences (NCATS).
